From PubChem BioAssay (NCATS)
Values joined by “and” are separate entries in the source; they are usually repeats but may differ in a detail not shown here. Identical values can stand only once. Inconclusive results are not listed. Where a call stands in place of a potency, no number is given. Active and inactive are the calls of the source. Calls come from the whole dose curve; as a rule, active = well fitted curve in the direction sought with a large enough effect; inconclusive = small, poorly fitted or top-dose-only effect, or another doubt; inactive = no such curve, though single readings can be large; an effect the other way counts as inactive or inconclusive.

How the values were obtained:
[1] = HPAF-II Cancer Cell Toxicity qHTS against the NCATS CANVASS Library (AID 1347346); note: nearly all actives have a fitted effect of over 55% in size; note: potency is the fitted concentration of half-maximal effect
How it was run: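 Cytotoxicity read-out was CellTiter-Glo luminescence after 72 h at 37 degrees C exposure of HPAF-II cells (1000/well) to compounds in an 11-point titration.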

[2] = OV-SAHO Cancer Cell Toxicity qHTS against the NCATS CANVASS Library (AID 1347348); note: series mostly up to about 38 µM; nearly all actives have a fitted effect of over 55% in size
How it was run: (§1)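 Cells were seeded at 1000 per well, allowed 4 h at 37 degrees C/5% CO2, then pin-treated with an 11-point compound series. After 72 h, viability was read as CellTiter-Glo luminescence following 15min at room temperature.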

[3] = Panc-1005 Cancer Cell Toxicity qHTS against the NCATS CANVASS Library (AID 1347349); note: nearly all actives have a fitted effect of over 60% in size; note: potency is the fitted concentration of half-maximal effect
How it was run: as §1

[4] = COV-362 Cancer Cell Toxicity qHTS against the NCATS CANVASS Library (AID 1347352); note: series mostly up to about 38 µM
How it was run: (§2)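 Toxicity was measured as CellTiter-Glo luminescence after 72 h exposure to an 11-point compound series. Compound was added to 1000 cells/well 4 h after seeding.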

[5] = A2780 Cisplatin Sensitive Ovarian Cancer Cell Toxicity qHTS against the NCATS CANVASS Library (AID 1347353); note: nearly all actives have a fitted effect of over 60% in size; note: potency is the fitted concentration of half-maximal effect
How it was run: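 Cisplatin-sensitive A2780 ovarian cells (750/well) received compound in 11 concentrations, and were incubated 72 h at 37 °C. ATP content was measured by ATPLite luminescence; bortezomib served as control.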

[6] = UWB1.289-WTBRCA1 Cancer Cell Toxicity qHTS against the NCATS CANVASS Library (AID 1347354)
How it was run: as §2

[7] = HEK-293 Cancer Cell Toxicity qHTS against the NCATS CANVASS Library (AID 1347355); note: nearly all actives have a fitted effect of over 65% in size; note: potency is the fitted concentration of half-maximal effect; for outcome: series mostly up to about 46 µM
How it was run: as §2

[8] = HPAF-II 24hr Apoptosis Induction qHTS against the NCATS CANVASS Library (AID 1347356)
How it was run: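 Caspase-Glo 3/7 luminescence, read after 15 min room-temperature development, measures apoptosis in HPAF-II cells treated 24 h at 37 degrees C with an 11-point concentration series; 500 cells/well; doxorubicin control.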

[9] = KB-8-5-11 Cancer Cell Toxicity qHTS against the NCATS CANVASS Library (AID 1347364); note: nearly all actives have a fitted effect of over 75% in size; note: potency is the fitted concentration of half-maximal effect
How it was run: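 Viability read as CellTiter-Glo luminescence after 72 h at 37 °C, 5% CO2. 11-point compound series on 500 KB-8-5-11 cells/well in DMEM/10% FBS. Follow-up plating included 1 uM tariquidar in the medium.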

[10] = SDT Cancer Cell Toxicity qHTS against the NCATS CANVASS Library (AID 1347365); note: nearly all actives have a fitted effect of over 60% in size; note: potency is the fitted concentration of half-maximal effect
How it was run: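 Cytotoxicity taken from CellTiterGlo ATP luminescence after 72 hr at 37C, 5% CO2. Canine glioma line SDT, 500 cells/well, treated at 11 concentrations; bortezomib dose series as control.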

[11] = qHTS for Hypoxia signaling pathway (HIF-1) antagonists against the NCATS CANVASS Library (AID 1347374); note: nearly all actives have a fitted effect of over 60% in size; note: potency is the fitted concentration of half-maximal effect
How it was run: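 Antagonism scored as loss of CoCl2-driven (60 uM stock added) HRE beta-lactamase signal, read by CCF4 FRET at 460/530 nm. Compounds were tested in an 11-point series on ME-180 reporter cells for 17 hrs at 37C, with parallel CellTiter-Glo cytotoxicity.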

[12] = qHTS for Hypoxia signaling pathway (HIF-1) agonists against the NCATS CANVASS Library (AID 1347375)
How it was run: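 Beta-lactamase reporter under HRE control in ME-180 cells; compounds (11-point qHTS series) added after 5 hrs plating, then 17 hrs at 37C. FRET substrate read after 2 hr; same-well CellTiter-Glo luminescence gave viability and normalization.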

[13] = Cytotoxicity qHTS for assessment of Hepg2 cells membrane integrity screened against the NCATS CANVASS Library (AID 1347387)
How it was run: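 Membrane damage quantified as fluorescent LDH-release signal (ex 560, em 590 nm) in HepG2 cells treated 5 hr at 37C. qHTS format, 11 concentrations spanning 0.59 nM - 46 uM final, cells plated at 2000 per well the night before.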

[14] = qHTS for inhibitors of ER calcium dysfunction: SERCaMP assay screened against the NCATS CANVASS Library (AID 1347393); note: nearly all actives have a fitted effect of over 40% in size; note: potency is the fitted concentration of half-maximal effect
How it was run: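 Thapsigargin-induced ER calcium depletion drives GLuc-SERCaMP secretion from SH-SY5Y cells; compounds given 16 h beforehand were scored by lowered coelenterazine luminescence after 4 h challenge.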

[15] = Vero-766 cells viability qHTS against the NCATS CANVASS Library: Counterscreen for Zika virus inhibition assay (AID 1347394)
How it was run: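 CellTiter-Glo luminescence, lower signal indicating cytotoxicity. Vero 766 cells without Zika virus, 1000 cells/well, plated overnight, then treated 72 h at 37C across an 11-point series.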

[16] = Viability qHTS for inhibitors of the SERCaMP assay screened against the NCATS CANVASS Library (AID 1347400); note: nearly all actives have a fitted effect of over 70% in size; note: potency is the fitted concentration of half-maximal effect
How it was run: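 CellTiter-Glo luminescence measured cytotoxicity after 48 h at 37C of compound treatment (11-point series). Cells were SH-SY5Y-GLuc SERCaMP MJH297 derivatives, seeded at 1000 per well 4 h beforehand.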

[17] = Redox Reaction Profiling qHTS: Assay Interference Panel against the NCATS CANVASS Library (AID 1347401); note: potency is the fitted concentration of half-maximal effect
How it was run: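 Redox-cycling liability assessed as DTT-driven conversion of resazurin (5 uM, with 200 uM DTT, HEPES pH 7.3) to fluorescent resorufin. Fluorescence at 525/598 nm measured initially and after 15 min dark incubation.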

[18] = qHTS for ATAD5 Agonist screened against the NCATS CANVASS Library (AID 1347367)
How it was run: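 Luminescence read-out: ATAD5-driven luciferase in stably transfected HEK 293T cells, which rises post-transcriptionally with DNA damage. Cells were exposed 16hr at 37C to test compound; a CellTiter-Fluor fluorescence read (1hr) measured viability first.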

[19] = qHTS for activators of Nrf2/ARE signaling pathway screened against the NCATS CANVASS Library (AID 1347391); note: nearly all actives have a fitted effect of over 60% in size; note: potency is the fitted concentration of half-maximal effect
How it was run: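 Eleven-point qHTS, 16 h treatment of HepG2 cells carrying an ARE-driven beta-lactamase reporter; CCF4 ratio read (405 nm excitation, 460 and 530 nm emission), with CellTiter-Glo ATP luminescence for viability.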

[20] = qHTS for activators of dead-cell proteases activity screened against the NCATS CANVASS Library (AID 1347392);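 note: luminescence from protease leaking out of membrane-damaged cells cleaving impermeant substrate; rising signal means more cytotoxicity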
How it was run: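 Luminescent dead-cell protease readout (AAF-aminoluciferin, 15 min, room temperature) after 5 h compound treatment of HepG2 cells (2000/well, pre-attached 18 h). Eleven concentrations.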

Structure (SMILES)	Potency [1]	Potency [2]	Potency [3]	Potency [4]	Potency [5]	Potency [6]	Potency [7]	outcome [8]	Potency [9]	Potency [10]	Potency [11]	outcome [12]	outcome [13]	Potency [14]	Potency [15]	Potency [16]	Potency [17]	Potency [18]	Potency [19]	Potency [20]
C[C@@]12CCC[C@@](C)(C(=O)O)[C@H]1CC[C@@]13C[C@@H](CC[C@H]12)[C@](C)(O)C3	inactive	inactive	inactive	inactive	inactive	inactive	inactive	inactive	inactive	inactive	inactive	inactive	inactive	inactive	inactive	inactive	inactive			
CO[C@@H]1[C@H](O)[C@@H](C)O[C@@H](OC[C@@H]2C(C)OC(=O)/C=C/[C@H](C)C(O[C@@H]3O[C@H](C)CC4(OC(=O)O[C@@H]4C)C3O)[C@@H](C)CC(C)C(=O)/C=C/[C@H]3OC23)[C@@H]1OC (some centres not stated)	inactive				11.8 µM (active)		20.9 µM (active)	inactive	inactive	16.6 µM (active)	18.8 µM (active)	inactive	inactive	8.6 µM (active)	inactive	42.8 µM (active)		inactive	3.71 µM (active)	
COC(=O)[C@@]1(C)CCC[C@]2(C)c3cc(OC)ccc3CC[C@@H]12		inactive	inactive	inactive	inactive	inactive	inactive		inactive	inactive	inactive	inactive		inactive	inactive	inactive	inactive	inactive	inactive	inactive
CC[C@@H]1C[C@@]2(CC)OC(=O)[C@@]3(CC)[C@H](CC)[C@@H]1[C@@H]23	inactive	inactive	inactive	inactive	inactive	inactive	inactive	inactive	inactive	inactive	inactive	inactive	inactive	inactive	inactive	6.04 µM (active)		inactive	inactive	inactive
CC(=O)c1c(C)cc2c(c1O)C(=O)c1c(O)cc(O)cc1C2=O	inactive	inactive	inactive	inactive	inactive	inactive	inactive	inactive	inactive	inactive	inactive	inactive		inactive	inactive	inactive	inactive		inactive	inactive
CC[C@@H](c1cc(OC)c(OC)cc1OC)[C@H](C)[C@@H](/C(C)=C/c1cc(OC)c(OC)cc1OC)c1cc(OC)c(OC)cc1OC				inactive	14.8 µM (active) and 20.9 µM (active)	inactive	16.6 µM (active)	inactive	inactive	inactive			inactive	2.43 µM (active) and 19.3 µM (active)	inactive	inactive	inactive	inactive		inactive
C/C(=C\[C@@H](C)CC/C=C/CC/C=C/C(=O)O)[C@H](O)[C@H](C)C(=O)CCCC1CC(=O)NC(=O)C1	6.68 µM (active)	inactive		inactive	inactive	inactive	inactive		inactive		inactive		inactive	inactive	inactive	inactive		inactive	inactive	inactive
C/C(=C\[C@H](C)C(=O)C[C@H](O)CC1CC(=O)NC(=O)C1)[C@@H]1OC(=O)CCCC/C=C/[C@@H](O)C[C@@H]1C					2.35 µM (active)		9.35 µM (active)		inactive	2.35 µM (active)	4.2 µM (active)	inactive	inactive	inactive			inactive	inactive	7.41 µM (active)	inactive
C/C=C1/C2=CCCN3C(=O)O[C@H]([C@H]1O)[C@H]23	inactive	inactive	inactive	inactive	inactive	inactive	inactive			inactive	inactive	inactive	inactive	inactive	inactive	inactive	inactive	inactive	inactive	inactive
CN1CCc2cc3c(c4c2C1(C)C(=O)c1cc(O)ccc1-4)OCO3 (configuration not stated)						inactive	18.7 µM (active)	inactive	23.5 µM (active)	1.48 µM (active)	13.3 µM (active)		inactive	19.3 µM (active)	inactive		inactive		inactive	inactive
C/C(=C\[C@H](C)C(=O)/C=C/CC1CC(=O)NC(=O)C1)[C@@H]1OC(=O)CCCC/C=C/[C@H](O)[C@@H](O)[C@@H]1C	18.8 µM (active)		14.9 µM (active)		10.5 µM (active)	inactive	23.5 µM (active)	inactive	inactive	13.2 µM (active)	11.8 µM (active)		inactive	19.3 µM (active)	inactive		24.1 µM (active)	inactive	4.67 µM (active)	inactive
